Assay results reported in PubChem BioAssay (NCI).
This is part of a sample that, as a whole, favours compounds with a hit. Of some 83,000 tested, about 20% had one in any assay.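 48-hour exposure, single concentration, 96-well plates; percent growth endpoint where 0 means no net growth. Active: below 10.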 Values without a mark were called inactive. Calls of active or inactive are those of the source.

Tests used:
Test in all cases: NCI-60 one-dose screen, 48 h (100 = growth as untreated, 0 = no growth, -100 = all killed)
Conditions in all cases: 10 µM unless noted
SK-MEL-2 melanoma = tested on: SK-MEL-2 melanoma
EKVX NSCLC = tested on: EKVX NSCLC
SN12C renal = tested on: SN12C renal
UO-31 renal = tested on: UO-31 renal
TK-10 renal = tested on: TK-10 renal
ACHN renal = tested on: ACHN renal
CAKI-1 renal = tested on: CAKI-1 renal
A498 renal = tested on: A498 renal
CCRF-CEM leukemia = tested on: CCRF-CEM leukemia
MOLT-4 leukemia = tested on: MOLT-4 leukemia

Compound	growth (SK-MEL-2 melanoma)	growth (EKVX NSCLC)	growth (SN12C renal)	growth (UO-31 renal)	growth (TK-10 renal)	growth (ACHN renal)	growth (CAKI-1 renal)	growth (A498 renal)	growth (CCRF-CEM leukemia)	growth (MOLT-4 leukemia)
COc1cc2c(c(OC)c1OC)C(=O)CC(c1cccc(NC(=O)c3ccccc3Br)c1)O2 (stereo not given)	75.8%	102%	91.5%	77.3%	97.1%	93%	109%	75.9%	73.1%	69.6%
COC(=O)c1c2c(c(C)[n+]([O-])c1C)C(=O)C=CC2=O	-63.1% (active)	98.3%	-87.7% (active)	-64.8% (active)	72.9%	-37.6% (active)	2.19% (active)	60.8%	0.622% (active)	-1.84% (active)
CN1CCN(C(=O)c2cc(-c3ccc4ncnc(N5CCc6cc(F)c(Cl)cc65)c4c3)cnc2N)CC1	-48% (active)	-10.2% (active)	9.07% (active)	3.95% (active)	-14.2% (active)	5.3% (active)	-33.3% (active)	-69.2% (active)	7.93% (active)	1.54% (active)
Cc1cc(C)c(-c2c(O)c(Br)c(-c3c(C)cc(C)c(Br)c3C)c(O)c2Br)c(C)c1Br	-22.3% (active)	19.2%	37.2%	-29.9% (active)	12%	14.1%	5.75% (active)	64.7%	35.6%	28.9%
COc1ccc2cc(Cn3cc[n+](Cc4ccc5ccccc5c4)c3)ccc2c1	-15.8% (active)	50.5%	16.9%	84.4%	9.68% (active)	98.8%	96%	74.7%	20.2%	17.2%
Cn1cc(-c2csc(-c3cn(C(=O)OC(C)(C)C)c4ccccc34)n2)c2ccnc(Cl)c21	96.5%	62.8%	55.1%	58.4%	52.8%	32.7%	80%	88.4%	61.7%	66.8%
CNC(=O)c1c(NC(=O)c2ccc(C(C)(C)C)cc2)sc2c(CN(C)C)c(O)ccc12	-53% (active)	63.3%	4.62% (active)	-78.5% (active)	87.5%	-22.3% (active)	-13.1% (active)	53.1%	-7.61% (active)	-35.5% (active)
NC(=S)N/N=C/c1cn(-c2ccccc2)nc1-c1cc2ccccc2oc1=O	39.2%	75.3%	63.1%	50.7%	77.2%	77.4%	44.1%	-6.2% (active)	53.7%	33.4%
CCn1cc(C2=C(c3cn(C)c4ncccc34)C(=O)NC2=O)c2cccnc21	84.8%	54.6%	68.5%	50%	69.4%	74.7%	61.6%	-2.35% (active)	65.8%	81.9%
CCn1cc(C(=O)N/N=C/c2ccc(Br)cc2)c(=O)c2cc(F)c(N3CCNC(C)C3)c(F)c21 (stereo not given)	97.7%	86.9%	52.2%	68.4%	99.6%	88.8%	68.5%	98%	29.7%	22%
COc1ccc(-c2nnc(SCC(=O)Nc3ccc(/C(C)=N\O)cc3)n2-c2ccccc2)cc1OC	57.6%	71.1%	71.8%	104%	41.1%	75.5%	87.4%	91.8%	98.5%	91.7%
CCOC(=O)c1c2c(n3c1NCC3)-c1ccccc1C2=O	79.3%	95.8%	98.3%	39.8%	96.4%	97.3%	89.9%	100%	85%	87.8%
C=CC1(C)C(O[Si](C)(C)C(C)(C)C)CC2C3OC(=O)NC31c1cccc3c1[C@H](C(=O)N3C)C2(C)C (stereo not given in full)	66.9%	44.2%	50.2%	49.5%	71.3%	59.6%	53.3%	62.6%	47.1%	26%
Cc1ccc(/C=C(\C#N)C(=O)Nc2ncc(Cc3cc(Cl)ccc3Cl)s2)o1	45.9%	60.4%	58.9%	31.7%	44.1%	45.4%	23.7%	40.5%	55.4%	40.7%
CCOC(=O)c1c(-c2ccccc2)n2c(=O)cc(C)c3c(O)c(O)cc1c32	83.8%	86.6%	68.7%	51.1%	89.2%	47%	52%	88.6%	17.1%	36.1%
COc1ccc(C2=NN(C(=O)c3cc(OC)c(OC)c(OC)c3)C(c3ccc(N(C)C)cc3)C2)cc1 (stereo not given)	66.5%	35.6%	31.3%	19.4%	56.5%	25.8%	39.1%	-1.92% (active)	26.7%	18.9%
COc1ccc(-c2cn(-c3ccc(Cl)cc3)c(SCC(=O)c3ccc([N+](=O)[O-])cc3)n2)cc1	73.6%	95%	78.3%	82.5%	55.9%	81.5%	76.1%	85.2%	93.8%	83.5%
COc1ccc(C(c2cc(OC)c(OC)c(OC)c2)N2CCN(Cc3ccccc3)CC2)cc1 (stereo not given)	27.4%	82.7%	88.4%	68.8%	84.8%	92.8%	66.7%	51.9%	68.8%	53.5%
COc1cc(/C=C2\C(=O)N(c3c(Cl)cccc3Cl)c3ccccc32)cc(OC)c1OCCCCCCn1c2ccccc2c(=O)c2ccccc21	96.2%	111%	96.8%	74.3%	112%	91.9%	82.9%	123%	104%	90%
COc1ccc(OC)c(-c2cn3nc(-c4c[nH]c5ccc(Br)cc45)sc3n2)c1	86.3%	36.9%	44.2%	45%	62%	38.8%	29.7%	86.1%	32.8%	48.8%
CN1C(=O)N(C)C2C1NC(=S)N2/N=C/C=C/c1ccccc1[N+](=O)[O-] (stereo not given)	17%	43.6%	31.4%	44.6%	42.8%	30.7%	23%	10.8%	7.73% (active)	27.8%
Clc1ccc(-c2nc(-c3c[nH]c4ncccc34)cs2)cc1	72% [100 µM]	34.7% [100 µM]	62.4% [100 µM]	65.7% [100 µM]	39.7% [100 µM]	66.9% [100 µM]	49.4% [100 µM]	47.2% [100 µM]	109% [100 µM]	98.1% [100 µM]
Cc1nc2sc(C(=O)Nc3ccccc3)c(N)c2cc1C(=O)/C=C/c1ccccc1	18.4%	43.2%	-27.1% (active)	-82.6% (active)	-18.1% (active)	3.7% (active)	-54.1% (active)	9.65% (active)	6.14% (active)	15.3%
O=C(/C=C/C12c3ccccc3C(c3ccccc31)C1C(=O)NC(=O)C12)c1ccc(F)cc1 (stereo not given)	-52.2% (active)	19.1%	11.2%	15.8%	16.8%	4.11% (active)	16.7%	-6.86% (active)	-0.929% (active)	2.98% (active)
CN1CCCc2cc(/C=C3/SC(=S)N(CCc4ccc(O)cc4)C3=O)ccc21	98%	93.7%	77.3%	52.4%	114%	87.3%	58.8%	73.5%	14.8%	51%
O=C(CN1C(=O)/C(=C/c2ccco2)SC1=S)NCCc1c[nH]c2ccc(F)cc12	119%	98.3%	97.6%	70.8%	105%	101%	81.8%	94.5%	97.1%	97.7%
